According to ChEMBL document CHEMBL5308541, “MAIP: An Open-Source Tool to Enrich High-Throughput Screening Output and Identify Novel, Druglike Molecules with Antimalarial Activity” (ACS Med Chem Lett, 2023):
Among all 4,800 compounds or so, about 420 (8.8%) showed an effect of 50% or more. Many of the other results were omitted from the sample, so strong results are more common in it than they were.

What follows are compounds tested on Plasmodium falciparum (assay: Confirmatory screen in NF54 nanoGlo assay, in single point, at 2uM, 72h). Settings: timepoint 72 hour.
Assay type: functional, Erythrocyte

Row | Structure (SMILES) | % Inhibition [%]
1 | CN1CCN(c2ccc(C(F)(F)F)cc2NCc2cnc[nH]2)CC1 | 62
2 | CN1CCC(N(C)c2ccccc2CNC[C@@H](O)c2cccc(Cl)c2)CC1 | 23
3 | Fc1ccc(N2CC[C@H](CN3CCC(c4c[nH]c5ccccc45)(c4c[nH]c5ccccc45)CC3)C2)cc1 | 97
4 | CN1C2CCC1CC(OC(=O)C1CCC(C(=O)OC3CC4CCC(C3)N4C)(c3ccccc3)c3ccccc31)C2 (stereo not drawn) | 49
5 | CN(C)CC12CNCC1CN(c1ccnc3cc(Cl)ccc13)C2 (stereo not drawn) | 98
6 | CC(C)(C)c1ccc(CNC[C@H](O)c2ccc(F)cc2F)cc1 | 95
7 | Cc1ccc(CNc2ncnc(N)c2Cl)c(N2CCCC2)n1 | 50
8 | O[C@@H](CNCc1ccc2c(c1)CCO2)c1ccc(F)c(F)c1 | 61
